Results as given in PMC4336329 (PLoS ONE, 2015).
In all, about 310,000 compounds went through this assay and about 14,000 (4.5%) showed an effect of 50% or more. Effects have a minus sign here. What follows is part of a selection rich in strong results, with near analogues and random picks from the rest.

Each compound was assayed against human ether-à-go-go-related gene (hERG) potassium channel (human, UniProt Q12809) (assay: primary screen, population patch clamp on CHO cells stably expressing hERG; higher = less effect of the substance).
Chain of human ether-à-go-go-related gene (hERG) potassium channel (Q12809 whole entry, looked up): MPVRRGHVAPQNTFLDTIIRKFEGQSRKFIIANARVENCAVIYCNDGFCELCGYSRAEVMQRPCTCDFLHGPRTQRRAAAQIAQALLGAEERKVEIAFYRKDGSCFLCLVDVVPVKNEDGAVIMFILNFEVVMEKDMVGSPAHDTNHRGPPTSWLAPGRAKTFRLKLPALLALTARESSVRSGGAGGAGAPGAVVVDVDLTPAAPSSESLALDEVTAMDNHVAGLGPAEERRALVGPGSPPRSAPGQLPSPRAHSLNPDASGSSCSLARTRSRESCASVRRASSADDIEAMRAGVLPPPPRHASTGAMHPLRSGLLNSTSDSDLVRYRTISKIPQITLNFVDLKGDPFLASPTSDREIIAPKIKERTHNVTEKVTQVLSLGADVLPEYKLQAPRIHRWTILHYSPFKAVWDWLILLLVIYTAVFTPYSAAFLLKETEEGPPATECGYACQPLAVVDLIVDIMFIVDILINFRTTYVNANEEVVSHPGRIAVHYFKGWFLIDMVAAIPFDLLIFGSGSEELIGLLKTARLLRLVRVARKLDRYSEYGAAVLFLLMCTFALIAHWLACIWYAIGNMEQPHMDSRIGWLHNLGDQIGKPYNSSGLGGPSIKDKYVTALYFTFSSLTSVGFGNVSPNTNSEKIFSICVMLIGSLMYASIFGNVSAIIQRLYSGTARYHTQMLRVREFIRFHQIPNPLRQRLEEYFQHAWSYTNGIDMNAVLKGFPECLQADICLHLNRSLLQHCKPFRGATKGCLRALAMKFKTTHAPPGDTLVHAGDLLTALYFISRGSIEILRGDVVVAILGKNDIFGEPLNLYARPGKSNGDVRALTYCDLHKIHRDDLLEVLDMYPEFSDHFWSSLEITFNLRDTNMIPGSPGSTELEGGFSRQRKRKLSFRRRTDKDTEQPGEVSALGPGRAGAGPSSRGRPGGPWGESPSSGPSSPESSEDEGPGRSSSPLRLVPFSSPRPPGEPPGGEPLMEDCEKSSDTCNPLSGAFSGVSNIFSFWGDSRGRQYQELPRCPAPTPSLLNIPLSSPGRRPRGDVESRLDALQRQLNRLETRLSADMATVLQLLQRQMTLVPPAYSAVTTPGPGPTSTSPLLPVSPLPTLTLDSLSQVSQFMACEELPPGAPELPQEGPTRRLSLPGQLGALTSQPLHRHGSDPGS
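Note: peak tail current of the secondary pulse compared with the same well before compound.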

| SMILES | hERG current change (%, negative = inhibition) at 10uM [%] |
| --- | --- |
| COc1ccccc1N(Cc1ccccc1)S(=O)(=O)c1cccc(C(=O)Nc2ccccn2)c1 | 10.5 |
| COc1cc(C(O)P(=O)(OCCC(C)C)c2ccc(N(C)C)cc2)cc(OC)c1OC (stereo not drawn) | 10.9 |
| Cn1c(-[n+]2c(-c3ccccc3)cc(-c3ccccc3)cc2-c2ccccc2)nc2cc([N+](=O)[O-])ccc21.[I-] | -12.2 |
| Cc1ccc2[nH]c(=O)c(CN(Cc3ccco3)C(=O)N3CCOCC3)cc2c1 | -0.449 |
| Cn1nc(C(=O)Nc2ccc(Cl)c(S(=O)(=O)N3CCOCC3)c2)c2ccccc2c1=O | -9.05 |
| CCCSc1nc2cc(OC)c(OC)cc2c(=N)n1CCCN1CCOCC1 | -74.6 |
| COc1ccc(/C(C)=N/NC(=O)C(NC(=O)c2ccccc2)c2n[nH]c(=O)c3ccccc23)c(OC)c1 (stereo not drawn) | 4.11 |
| Cc1ccc(CN2C(=O)c3ccccc3Sc3ccc(C(=O)NCCCN4CCOCC4)cc32)cc1 | -2.12 |
| Cc1cc(C)c(OCCCCN2CCNCC2)c(C)c1.O=C(O)C(=O)O | 9.44 |
| CCC(CO)NC(=O)c1cccc(S(=O)(=O)N2c3ccccc3CC2C)c1 (stereo not drawn) | 2.65 |
| O=c1[nH]nc(-c2ccc(NCCCO)c([N+](=O)[O-])c2)c2ccccc12 | -9.98 |
| CSc1ccc(C(C(C(=O)c2cccs2)N2CCOCC2)N2CCOCC2)cc1 (stereo not drawn) | -3.73 |
| CC(Oc1ccc2c3c(c(=O)oc2c1)CCCC3)C(=O)NCc1ccncc1 (stereo not drawn) | 4.36 |
| CN(C(=O)CSc1nc(-c2ccccc2)cs1)C1CCS(=O)(=O)C1 (stereo not drawn) | -19.6 |
| Cc1cc(C(=O)NCCN2C(=O)S/C(=C\c3cccs3)C2=O)ccc1[N+](=O)[O-] | -1.91 |
| O=C(CN1CCNCC1)Nc1ccccc1Cl | -2.06 |
| CCN(CC)C(=O)CSc1nnc(-c2ccccc2)c(-c2ccccc2)n1 | -20.4 |
| CCn1c(COc2ccc(=O)n(-c3ccccc3)n2)nnc1SCc1ccccc1C | -65.4 |
| O=C(Cc1ccccc1)Nc1ccccc1N1CCN(c2ccccc2)CC1 | 11.9 |
| CCS(=O)(=O)n1nc(-c2ccccc2)cc1N | 7.55 |
| COc1ccc(NC(=O)CSc2nnc(CNc3ccc(C)cc3)n2C)cc1 | 25.2 |
| c1ccc(OCCn2cnc3ccccc32)cc1 | -9.08 |
| COc1ccc(OC)c(CN2CCCC(CO)C2)c1 (stereo not drawn) | 0.935 |

| SMILES | hERG current change (%, negative = inhibition) at 10uM [%] |
| --- | --- |
| O=C(Nc1ccc(F)cc1F)c1cc2ncc(CCCl)cn2n1 | -12.3 |
| Fc1ccccc1CN1CCC(Cc2ccccc2)CC1 | -24.4 |
| Cc1ccc(OCC(O)CN2CCC(Cc3ccccc3)CC2)c(C)c1.Cl (stereo not drawn) | -75.2 |
| O=C(O)c1ccc(NS(=O)(=O)c2ccc(Cl)c(Cl)c2)cc1O | -1.71 |
| CCN(CC)CCCN=Cc1c(O)n(CCc2ccc(F)cc2)c(=O)[nH]c1=O | -56.1 |
| CCOC(=O)C1CSC(CC(=O)Nc2ccc(OC(F)(F)F)cc2)C(=O)N1 (stereo not drawn) | -56.3 |
| COc1ccc(CNC(=O)c2ccc(CS(=O)Cc3ccc(Cl)cc3)o2)cc1 (stereo not drawn) | -84.6 |
| Cc1c(C(=O)N2CCOCC2)oc2ccccc12 | 5.05 |
| Cc1cc(C)c(OCCOCCN2CCN(C)CC2)c(Cl)c1.O=C(O)C(=O)O | -5.21 |
| COC(=O)[C@@]1(Cc2ccc(F)cc2)[C@H]2c3cc(C(=O)N4CCCC4)n(CCc4c[nH]c5ccc(OC)cc45)c3C[C@H]2CN1C(=O)c1ccccc1 | 3.92 |
| CCN(CC(=O)Nc1ccc(Cl)c(C(F)(F)F)c1)CC(=O)NC1CCS(=O)(=O)C1 (stereo not drawn) | -13.2 |
| Cc1ccc(N2CC(C(=O)OCC(=O)c3ccc([N+](=O)[O-])cc3)CC2=O)cc1 (stereo not drawn) | -26.8 |
| Cc1cnc(=O)[nH]c1SCc1ccc([N+](=O)[O-])cc1 | -70.1 |
| Cc1cccc(NC(=S)N(CCN(C)C)Cc2cc3cc(C)ccc3[nH]c2=O)c1 | -16.5 |
| CCN1CCN(c2ccc([N+](=O)[O-])cc2C(=O)c2ccc(Cl)cc2)CC1 | -72.8 |
| COc1ccc(-c2[nH]ncc2-c2nc(C)cs2)c(O)c1 | 13.5 |
| CCc1ccccc1NC(=O)N1CCCC(CCC(=O)N(C)CCc2ccccn2)C1 (stereo not drawn) | 13.1 |
| CC1(C)CC2CC(C)(CN2CC(O)COc2ccccc2)C1.O=C(O)C(=O)O (stereo not drawn) | -41.5 |
| Cn1c(=O)c2c(SC3CCCC3)nc(C3CC3)nc2n(C)c1=O | 18.8 |
| CCC(C)(C)NC(=O)c1cc(S(=O)(=O)N2CCCCC2)ccc1N1CCOCC1 | -13.4 |
| O=C(Oc1ccc2c3c(c(=O)oc2c1)CCC3)c1ccco1 | -1.09 |
| CCN(Cc1ccccc1)C(=O)C1CCN(CC2CC=CCC2)CC1.O=C(O)C(=O)O (stereo not drawn) | -46.9 |
| O=C(Nc1ccc(F)cc1)C1CCCN(c2cnccn2)C1 (stereo not drawn) | -11.9 |

| SMILES | hERG current change (%, negative = inhibition) at 10uM [%] |
| --- | --- |
| Cc1nc2cc(C(=O)OCC(=O)Nc3cccc(Cl)c3)ccc2n1-c1ccccc1 | -13.6 |
| CCOc1ccc(CNc2ccc3c(c2)ncn3C)cc1 | -46.6 |
| O=C(Cc1ccccc1)N1CCN(C2CCCCCC2)CC1.O=C(O)C(=O)O | -19.2 |
| COC(=O)c1ccc(SCc2cnc(Cl)s2)cc1 | 1.27 |
| Cc1cnc(C(=O)N2CCCC(C(=O)c3ccc(C(C)(C)C)cc3)C2)cn1 (stereo not drawn) | -20.7 |
| CSc1cccc(NC(=S)N(CCC(C)C)C2CCN(C(C)C)CC2)c1 | -52.5 |
| Cc1cc(C)c(N=Cc2c(O)[nH]c(=O)[nH]c2=O)c(C)c1 | 11.6 |
| Cc1cccc(CN(C(=S)Nc2c(C)cccc2C)c2cccnc2)c1 | -9.13 |
| COc1ccc(C(=O)NCCCc2nc3ccccc3n2Cc2cc(C)ccc2C)cc1OC | -39.7 |
| COCCSc1ccccc1C(=O)Nc1ccc2c(c1)OCCO2 | 5.7 |
| Oc1ccccc1/C=N/N1CCCCC1 | 6.81 |
| CCC(CC)C(=O)Nc1cccc(/C(C)=N/NC(=O)c2ccccc2Cl)c1 | 6.73 |
| CC(C)(C)OC(=O)N1CCC(NC(=O)c2[nH]cnc2C(=O)Nc2ccccc2)CC1 | -15 |
| COc1ccc(/C=N/NC(=O)CCC(=O)Nc2ccc(Br)cc2)c(OC)c1 | 5.6 |
| Cc1cc(C)n(CCN(C)C(=O)CCc2nnc(CCC3CCCCC3)o2)n1 | -4.29 |
| C/C(=C\C(=O)OCC(=O)NCc1ccccc1)C(=O)OCC(=O)NCc1ccccc1 | 18.8 |
| CN(CCc1cnn(C)c1)Cc1cn(C)nc1-c1ccccc1F | 9.85 |
| O=C(NCc1ccco1)/C(=C\c1ccco1)NC(=O)c1cccs1 | -14.8 |
| O=C(NCCc1ccccc1)c1ccccc1Cl | 3.33 |
| CCc1ccc(N2CC(C(=O)OCC(=O)Nc3ccc(C#N)cc3)CC2=O)cc1 (stereo not drawn) | -57.9 |
| Cc1cc(NC(CC(C)C)C(=O)O)nc(Cc2ccccc2)n1 (stereo not drawn) | 9.96 |
| CCn1c(=N)n(CC(O)COc2ccc(C)cc2)c2ccccc21.Cl (stereo not drawn) | -70 |
| CCOC(=O)c1sc(NC(=O)C2C3C=CC(C3)C2C(=O)O)nc1C (stereo not drawn) | 16.2 |

| SMILES | hERG current change (%, negative = inhibition) at 10uM [%] |
| --- | --- |
| CC(C)N1CCN(Cc2cccc(-n3cccn3)c2)CC1CCO (stereo not drawn) | -12.3 |
| COc1ccc(NC(=S)N(CCO)Cc2cc3c(C)cc(C)cc3[nH]c2=O)cc1 | -48.8 |
| Cc1ccc(NC(=O)Cc2noc3ccccc23)c(C)c1 | 11.2 |
| COCc1nc2ccccc2n1Cc1cccc(C)c1 | -12.8 |
| C=CCc1ccccc1OCC(O)CN1CCN(CCO)CC1.Cl (stereo not drawn) | 11.3 |
| C/C(=N\Nc1cc(N2CCOCC2)nc(C)n1)c1ccc(F)cc1 | -12 |
| CC(COc1ccccc1Cc1ccccc1)N1CCCCC1.O=P(O)(O)O (stereo not drawn) | -70.1 |
| CSc1ccc(/C=C/C(=O)N2CCCN(C)CC2)cc1.Cl | -26.6 |
| CCN1CCCC1CNCC(=O)Nc1ccc(OC(F)(F)F)cc1.O=C(O)C(=O)O (stereo not drawn) | -70.7 |
| Cc1ccc(N)c(C(=O)CCCCC(=O)O)c1 | 7.01 |
| COc1ccc(C2=NOC(Cn3nc(C(=O)NCc4ccc(OC(F)(F)F)cc4)cc3-c3ccccc3)C2)cc1 (stereo not drawn) | -3.95 |
| COc1cc(C(=O)Nc2ccc(S(=O)(=O)N3CCc4ccccc43)cc2)cc(OC)c1OC | -4.14 |
| O=C(Nc1ccc(N2CCOCC2)nc1)c1ccc(C(F)(F)F)cc1 | 16.6 |
| COc1cc([N+](=O)[O-])ccc1NC(=O)CN1CCOCC1 | 9.44 |
| CC(=O)c1cccc(NC(=O)CSc2n[nH]c(-c3ccncc3)n2)c1 | 10.5 |
| O=C(COc1ccc(Cl)cc1)N1CCN(S(=O)(=O)c2ccccc2)CC1 | -54.6 |
| COc1ccc(-c2oc3ncnc(NCCCN(C)C)c3c2-c2ccc(OC)cc2)cc1 | -60.2 |
| C/C(=N\NC(=O)C(O)(c1ccccc1)c1ccccc1)c1ccc(C)o1 | -2.62 |
| O=C1COc2ccc(C(=O)COC(=O)Cc3ccccc3)cc2N1 | -13 |
| O=C(c1ccc(COc2ccc(Br)cc2)o1)N1N=C(C(F)F)CC1(O)C(F)F (stereo not drawn) | 2.57 |
| O=C(NCCc1ccc(F)cc1)c1ccc2c(=O)n3c(nc2c1)CCC3 | -45.7 |
